This excerpt belongs to a sample that is enriched for hits.
Gal4-VP16 FLuc: inhibits Gal4-VP16 luciferase reporter, ROR gamma counter-screen | Drosophila S2 Gal4-VP16 UAS-luciferase, luminescence, 20 h | Potency, µM (top dose mostly 53.6 µM), for inactives: at the highest dose activity, negative = inhibition, hits mostly inhibitors | 310,000 compounds, 3.5% hits;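 also: Gal4-VP16 expression switched on by copper sulfate through the metallothionein promoter; potency is read from the fitted curve at half-maximal effect; % is scaled to controls: 0 for no effect and ±100 for the full control effect; nearly all actives have a fitted effect of over 50% in size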
Integrin act MD: activators of alpha7 integrin expression for muscular dystrophy | AID 624291 | Potency, µM (doses to about 38.3 µM), without a hit: at the highest dose activation, hits mostly activators | 350,000 compounds, 0.064% hits | alpha7betagal myoblasts, beta-gal FDG fluorescence, 48 h;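 also: potency is read from the fitted curve at half-maximal effect; 100% = response of the positive control SU9516; nearly all actives have a fitted effect of over 60% in size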
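Alpha7betagal+/- myoblasts (passage 13) were plated 16-24 hr, then exposed to compounds (1:260 dilution of DMSO stock) for 48 hours at 37C. After MPER lysis, β-galactosidase reporter activity was read as FDG fluorescence (ex 480/em 540) after 30 minutes.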
Giardia kill: kills Giardia lamblia; Giardia lamblia trophozoite viability; activity change, % at 7.66 µM, hits read low; 340,000 compounds, 0.15% hits; in the data active = activity change below about -80%; inconclusive = between about -30% and that limit;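 also: parasites exposed to compound for two days anaerobically before the ATP read; % is scaled to controls: 0 for no effect and ±100 for the full control effect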
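Trophozoite viability was measured as ATP-dependent luminescence, read 15-30 min after reagent addition. Before that, parasites at 100 cells/well were exposed to compounds for 48 h, anaerobically, at 37 deg C.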
ERG-DNA inh: blocks human ERG Ets domain binding to DNA | AID 624246 | Potency, µM (series often up to 76.9 µM), for inactives: at the highest dose FP activity, negative = inhibition, actives largely listed as inhibitors | 370,000 compounds, 0.028% hits | fluorescence polarization, His-ERG Ets domain / labelled DNA; active = well fitted inhibition curve with a large enough effect in the polarisation, with a control signal flat; inconclusive = small, poorly fitted or top-dose-only effect, or effect the other way, or a change in a side signal; inactive = no such curve, though single readings can be large or run the other way; the % refers to the polarisation;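 also: polarization taken with two DNA probes labelled with fluorescein and Texas red; potency is read from the fitted curve at half-maximal effect; % of control where 0% means no effect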
Target sequence (P11308 whole entry, looked up, the tested form may be a part): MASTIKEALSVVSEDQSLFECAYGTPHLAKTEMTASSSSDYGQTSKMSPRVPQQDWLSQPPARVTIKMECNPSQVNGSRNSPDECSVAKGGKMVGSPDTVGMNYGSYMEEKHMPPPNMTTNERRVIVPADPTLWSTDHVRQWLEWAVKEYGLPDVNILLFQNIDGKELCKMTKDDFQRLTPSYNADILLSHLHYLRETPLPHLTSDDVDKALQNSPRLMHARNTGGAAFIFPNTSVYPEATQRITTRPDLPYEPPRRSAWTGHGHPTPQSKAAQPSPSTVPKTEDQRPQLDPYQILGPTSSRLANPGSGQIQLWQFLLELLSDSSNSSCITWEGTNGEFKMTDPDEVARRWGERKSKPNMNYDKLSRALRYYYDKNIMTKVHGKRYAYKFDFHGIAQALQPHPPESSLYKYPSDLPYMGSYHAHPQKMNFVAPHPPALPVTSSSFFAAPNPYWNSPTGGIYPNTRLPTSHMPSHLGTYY
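His-tagged ERG Ets domain (1 uM in the protein solution; 300mM KCl, 50mM Tris-HCl, 1mM EDTA, 1mM DTT, pH 7.5) received compound, then a probe mix of 5 nM fluorescein-DNA and 100nM Texas-615-DNA. Fluorescence polarization was read for both dyes.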
RORg inh: inhibitors of mouse ROR gamma transcriptional activity. Potency, µM (series often up to 53.6 µM), for the others: top-dose activity change, negative = inhibition, actives largely listed as inhibitors. P51450. Drosophila S2 Gal4-RORgamma UAS-luciferase reporter, 20 h. 310,000 compounds, 5.4% hits; also: potency is read from the fitted curve at half-maximal effect; % is scaled to controls: 0 for no effect and ±100 for the full control effect; nearly all actives have a fitted effect of over 60% in size
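ROR gamma transcriptional activity was tracked as Gal4-UAS luciferase output in stably transfected Drosophila Schneider cells, with compound added 1 hr before 700 uM copper sulfate induction and a 20 hr ambient-temperature incubation.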
Active calls of the source: *; ? = inconclusive; · = no result given; ! = repeats disagree; [ ] = another dose, or the depositor's remark. Unless noted, calls follow the shape of the dose curve; as a rule, active = well fitted curve in the direction sought with a large enough effect; inconclusive = small, poorly fitted or top-dose-only effect, or another doubt; inactive = no such curve, though single readings can be large; an effect the other way counts as inactive or inconclusive.

SMILES | Gal4-VP16 FLuc | Integrin act MD | Giardia kill | ERG-DNA inh | RORg inh
CC(O)CNc1nc(Cl)c(C#N)s1 (stereo not drawn) | -3.1% | -7.8% | -13.9 | -2.0% | 20.4%
O=C(CCc1c[nH]c2ccccc12)NC(Cc1ccccc1)C(=O)O (stereo not drawn) | 2.2% | -18.5% | -12.9 | 4.9% | -20.1%
Cn1c(=O)c2c(ncn2CC2OCCO2)n(C)c1=O | 0.2% | -8.2% | -10.5 | 4.3% | -7.7%
COc1cccc(C2CC(=O)Nc3cc4c(cc32)OCO4)c1OC(C)C (stereo not drawn) | · | · | · | 0.6% | ·
CC(C)(C)c1nn(-c2ccccc2)c2[nH]c(=O)c(C=O)cc12 | · | -6.2% | 15.3 | 5.4% | ·
NOCc1ccccc1 | -12.4% | · | · | · | -10.7%
COc1ccc(/C=N/Nc2nncc3ccccc23)c(OC)c1 | 22.4µM* | 4.7% | -27.3 | 4.4% | 4.47µM*
CCNC(=S)NNC(=O)c1cc(-c2ccc(OC)cc2)nc2ccccc12 | 3.55µM* | -5.6% | ? | -1.5% | 1.41µM*
C=CCn1c(=O)n(C2OC(CO)C(O)C2O)c2nc(N)[nH]c(=O)c21 (stereo not drawn) | -8.1% | · | · | · | -7.3%
CCOC(=O)Nc1nc2ccccc2s1 | -6.8% | 15.3% | -0.4 | -4.2% | 6.3%
Cn1ccnc1C1CCCCN1Cc1nc(-c2ccc(Cl)cc2)no1 (stereo not drawn) | ? | ? | 12.1 | 0.1% | 10µM*
C/C(=N\Nc1ccccn1)c1ccc(C#N)cc1 | -7.0% | 24.2% | 14.4 | -3.6% | -37.5%
CCN(C(=O)CSc1cccc[n+]1[O-])C1CCCCC1 | · | -1.0% | 11.7 | -0.3% | ·
O=C(COc1ccc(Cl)cc1Cl)Nc1ccccn1 | 2.82µM* | 0.2% | -100.7* | -6.3% | -3.2%
Cc1ccc(C(C)NC(=S)NC2CCCCC2)cc1C (stereo not drawn) | 3.98µM* | · | · | · | 2.51µM*
CN(CCn1ccnc1)Cc1cn(-c2ccccc2)nc1-c1ccc2c(c1)OCO2 | -6.1% | 12.7% | -12.7 | 11.0% | -43.6%
CC(C)(C)C(=O)Nc1ncc(C(F)(F)F)cc1Cl | 20.1% | 8.5% | -5.5 | -2.3% | 30.6%
Cc1cccc(N=Cc2[nH]c3ccc(Br)c(Cl)c3c2O)c1 | ? | 0.0% | 3.0 | 3.5% | -18.3%
Cc1cc(C)c2c(NC(=O)CCl)nn(C)c2n1 | ? | -56.9% | 24.6 | 8.7% | -20.9%
CCc1cc(-c2n[nH]c(C)c2-c2ccc3c(c2)OCCO3)c(O)cc1O | ? | · | · | · | 12.6µM*
Cc1c(Cl)cccc1NC(CC(=O)c1ccccc1)C(=O)OCC(=O)c1cccs1 (stereo not drawn) | 7.94µM* | -26.8% | 14.9 | -6.7% | 11.2µM*
CC(C)(C)c1cc(C(=O)N/N=C/c2ccccc2O)n(-c2ccccc2)n1 | 1.12µM* | 3.0% | -7.8 | -2.9% | 0.631µM*
CCN1C(=O)[C@H]2[C@H]3[C@H](O)[C@H](O)C/C(=N/NC(=O)OCc4ccc(OC)cc4)[C@@H]3CC[C@@H]2C1=O | 2.9%[10 µM] | · | · | · | -20.6%[10 µM]
CCOc1ccc(C(=O)N/N=C(\c2ccccc2)c2ccccn2)cc1 | 0.0562µM* | -11.9% | -15.5 | -1.8% | 0.199µM*
Cc1ccccc1NC1=NC(=S)N(c2ccccc2)C12CCOC(C)(C)C2 (stereo not drawn) | 17.8µM* | 10.0% | -15.5 | 3.4% | 6.31µM*
SMILES | Gal4-VP16 FLuc | Integrin act MD | Giardia kill | ERG-DNA inh | RORg inh
O=C(CNC(=O)c1ccccc1Br)N/N=C\c1cc([N+](=O)[O-])cc(Br)c1O | 7.94µM* | -10.7% | 6.1 | -6.6% | 11.2µM*
COc1ccc(CNC(=O)c2nc(S(=O)(=O)Cc3ccccc3)ncc2Cl)cc1 | 3.55µM* | -84.4% | -10.5 | -8.4% | 5.62µM*
O=c1[nH]c(C(F)(F)C(F)(F)C(F)(F)F)no1 | · | -13.8% | -0.8 | -1.4% | ·
CC(=O)Nc1ccc(NC2=C(Cl)C(=O)c3ccccc3C2=O)cc1 | -8.2% | -62.5% | 2.9 | 2.9% | ?
O=[N+]([O-])c1cccc(-c2ccc(C(=S)N3CCN(c4ccc(F)cc4)CC3)o2)c1 | -13.7% | 6.0% | -23.1 | 5.4% | 6.5%
COc1cccc(C(=O)NC(=S)N2CCN(c3ccc(C(F)(F)F)cc3[N+](=O)[O-])CC2)c1 | 0.631µM* | -51.1% | 1.4 | 0.5% | 0.562µM*
O=C(/C=N/NC(=O)c1ccccc1Br)c1ccccc1 | 13.9% | -1.4% | 29.2 | 8.6% | ?
CC[C@H](C)[C@H](NC(=O)CNC(=O)[C@H](CCCNC(=N)N)NC(=O)CNC(=O)[C@@H](NC(=O)[C@H](Cc1ccc(O)cc1)NC(=O)[C@H](Cc1c[nH]c2ccccc12)NC(=O)[C@H](C)NC(=O)[C@@H]1CCCN1C(=O)[C@H](CC(N)=O)NC(=O)[C@@H](NC(=O)[C@H](CC(=O)O)NC(=O)[C@@H]1CCCN1C(=O)[C@@H](N)[C@@H](C)O)[C@@H](C)CC)[C@@H](C)O)C(=O)N[C@@H](CCCNC(=N)N)C(=O)N1CCC[C@H]1C(=O)N[C@H](C(=O)NCC(=O)N[C@@H](CCCNC(=N)N)C(=O)N[C@@H](Cc1ccccc1)C(N)=O)C(C)C | 2.0% | · | · | · | -15.0%
COc1ccc(C2C=C3CN(C(=O)OC(C)(C)C)S(=O)(=O)C3CC2OC(=O)c2cccc(C)c2)cc1 (stereo not drawn) | -5.0% | · | -11.3 | · | -1.5%
CCOC(=O)Cc1csc(NC(=O)c2csc3c2CCCC3)n1 | -18.1% | 23.4% | -2.0 | -0.1% | 12.6µM*
Nc1cccc2c1C(=O)N(CCOc1ccccc1F)C2=O | ? | ? | -17.8 | 1.9% | 8.91µM*
C=CS(=O)(=O)c1sc(Cl)c(N2CCOCC2)c1[N+](=O)[O-] | 7.08µM* | -70.2% | 3.3 | -4.7% | 10µM*
CC(C)COc1ccc(Cc2cnc(N)nc2N)cc1 | -0.1% | -40.9% | 0.5 | -0.1% | -4.2%
COc1ccc(/C=N/Nc2ncnc3scc(-c4ccccc4)c23)cc1OC | 0.891µM* | 28.0% | -8.3 | 2.8% | 3.55µM*
CCC1=NN(C(=O)C(=O)Nc2ccc(Br)cc2)C(O)(C(F)(F)F)C1 (stereo not drawn) | 5.01µM* | 12.4% | -8.5 | 11.3% | 2.82µM*
CC1(C)CC(=O)C(C=Nc2ccc(N)cc2)=C(O)C1 | ? | -11.1% | -0.4 | -6.2% | -8.4%
CCOc1ccc(CNC(=O)c2oc3c(c2C)-c2nn(Cc4cccc(Cl)c4)cc2CC3)cc1 | · | · | · | 2.6% | ·
COc1ccc(CC(=O)N[C@@H]2c3ccccc3CC[C@H]2OCc2ccccc2)cc1 | · | -2.9% | -12.8 | 14.9% | ·
CCOc1ccc(NC(=S)Nc2ccccc2C2(C)CC2)cc1 | ? | -4.9% | 3.4 | -4.6% | 7.94µM*
Cc1nn(-c2ccccc2)c2c1C1(C(=O)N(C)c3ccccc31)C(C#N)=C(N)O2 (stereo not drawn) | ? | -33.3% | -6.6 | -7.9% | 11.2µM*
Cc1ccc(-n2c(SCC(=O)NC3CCS(=O)(=O)C3)nc3ccccc3c2=O)c(C)c1 (stereo not drawn) | · | -14.5% | · | · | ·
CC(=O)c1cccc(NC(=O)CC2S/C(=N/N=C3CCCCCC3)NC2=O)c1 (stereo not drawn) | -25.5% | 13.7% | 4.3 | -9.6% | 10µM*

Bioassay records: PubChem BioAssay, National Center for Advancing Translational Sciences (NCATS)
